Bioassay records deposited in PubChem by The Scripps Research Institute Molecular Screening Center.
Most compounds without a hit are left out; they make up all but 4.1% or so of the library.
ssDAF12 agonist: S. stercoralis DAF-12 nuclear receptor activators, primary screen, cell-based, luminescence, HEK293, GRIP1 co-expression, lit1-tk-luc; Nuclear hormone receptor DAF-12 (Strongyloides stercoralis); HEK293 ssDAF-12/GRIP1 lit1-tk-luc reporter; % of 3 µM dafachronic acid response; activation, % at 6.8 µM; 370,000 tested, 1% active; AID 652126, 2013;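 active means activation above the mean over all tested compounds plus 3 SD, cut at about 0.9% in these data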;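 further: 0% = DMSO-only wells and 100% = 3 µM delta7-dafachronic acid wells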
DAX1 inh-1: DAX1 (NR0B1) inhibitors, primary screen, cell-based, HEK293, Gal4-DAX1, luciferase luminescence; Nuclear receptor subfamily 0 group B member 1 (Homo sapiens), P51843; HEK293 Gal4-DAX1 luciferase reporter; inhibition, % at 6.75 µM; 340,000 tested, 0.99% active;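 active means inhibition above the mean over all tested compounds plus 3 SD, cut at about 4.2% in these data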;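 further: 0% = DAX1-transfected cells with DMSO and 100% = empty-vector control cells with DMSO; inhibition shows as a rise in luminescence from relieved DAX1 repression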
Target sequence (P51843 207-470 limits assumed): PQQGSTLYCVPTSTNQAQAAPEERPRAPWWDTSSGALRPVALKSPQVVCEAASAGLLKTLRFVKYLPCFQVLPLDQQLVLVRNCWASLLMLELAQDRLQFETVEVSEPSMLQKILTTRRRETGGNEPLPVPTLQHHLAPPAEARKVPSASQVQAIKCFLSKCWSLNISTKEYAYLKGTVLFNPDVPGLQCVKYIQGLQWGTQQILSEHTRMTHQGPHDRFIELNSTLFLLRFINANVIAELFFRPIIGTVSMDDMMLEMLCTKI
DAX1 inh-2: DAX1 (NR0B1) inhibitors on StAR promoter, primary screen, cell-based, luminescence, SF-1 (NR5A1), full-length DAX-1 | HEK293T StAR-luciferase reporter, SF-1/DAX-1 repression relief | inhibition, % at 6.8 µM | 370,000 tested, 1.1% active | AID 652010, 2013;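 active means inhibition above the mean over all tested compounds plus 3 SD, cut at about 3.6% in these data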;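 further: 0% = DAX-1 cells with DMSO and 100% = cells lacking DAX-1 with DMSO; higher inhibition means more luminescence from relief of DAX-1 repression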
hcDAF12 agonist: H. contortus DAF-12 nuclear receptor activators, primary screen, cell-based, luminescence, HEK293, lit1-tk-luc reporter. 370,000 tested, 1.4% active. HEK293 hcDAF-12 lit1-tk-luc reporter; 0% DMSO, 100% Δ7-dafachronic acid. activation, % at 6.8 µM. AID 652067, 2013;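 active means activation above the mean of all tested compounds plus 3 SD, cut at about 5.5% in these data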;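 further: 100% = response to 3 µM Δ7-dafachronic acid high control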
hgDAF12 agonist: H. glycines DAF-12 receptor agonists, primary screen, cell-based, luminescence, HEK293, GAL4 fusion, UAS-luciferase; Nuclear hormone receptor DAF-12 (Heterodera glycines), GAL4 fusion; activation, % at 6.8 µM; HEK293 GAL4-hgDAF12 UAS-luciferase reporter, agonist luminescence; normalized to butyrate control; 370,000 tested, 1.8% active; AID 687014, 2013;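 active means activation above a cutoff set at the mean of all screened compounds plus 3 SD, cut at about 10% in these data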;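 further: 0% = DMSO wells and 100% = sodium butyrate wells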
An asterisk follows results filed as active; . = no result given.

SMILES | ssDAF12 agonist | DAX1 inh-1 | DAX1 inh-2 | hcDAF12 agonist | hgDAF12 agonist
Fc1cccc(Cc2c(-c3cccc(Cl)c3)nc3ccc(Cl)cn23)c1 | -1.0 | . | 2.7 | -0.4 | 1.0
O=S1(=O)N[C@@H](Cc2ccccc2)COc2cccc(NCCO)c21 | -0.7 | . | -0.2 | 0.4 | 4.8
O=S(=O)(c1sccc1Br)n1c(CN2CCOCC2)nc2ccccc21 | -1.5 | . | 0.0 | -3.0 | -1.6
CCCc1cc(C(=O)Nc2cc(Cl)ccc2O)no1 | 0.4 | 3.1 | 0.9 | 5.6* | 11.0*
O=C(CCc1nnc(C2CCCCC2)o1)NCc1ccc(F)c(F)c1 | -0.9 | 5.6* | -0.4 | 0.5 | -1.2
Cc1cc(C)cc(NC(=O)CSc2nccn2Cc2ccco2)c1 | -1.0 | 0.4 | -1.6 | -1.5 | 0.0
COc1cccc(OCc2cc(C(=O)N(C)Cc3nc(C)cs3)no2)c1 | -0.1 | 1.5 | 4.5* | 2.4 | 6.4
COc1cc2c(=O)[nH]c3cc([N+](=O)[O-])ccc3c2cc1[N+](=O)[O-] | -1.3 | -0.3 | -5.9 | -2.6 | -1.5
O=C(NCCN1CCc2ccccc2C1)C1CCN(S(=O)(=O)N2CCCCC2)CC1 | -0.7 | 0.1 | 0.5 | -2.2 | -2.1
Cc1nn(-c2ccccc2)c2sc(C(=O)N3CCN(Cc4ccc(F)cc4)CC3)cc12 | -1.2 | . | -0.6 | 0.9 | 1.1
O=C(Nc1ccc2c(c1)OCO2)c1cc(-c2ccccc2Cl)on1 | -1.2 | 1.4 | 0.7 | 1.8 | 7.3
CC(=O)c1ccccc1NC(=O)Cn1c(=O)cnc2ccccc21 | -0.2 | 3.9 | -0.4 | 6.1* | -1.6
O=[N+]([O-])c1ccc(-c2nc3ccc([N+](=O)[O-])cc3[nH]2)cc1 | -0.6 | 1.2 | 0.7 | -0.5 | 0.9
c1ccc(-c2ccc3ncccc3n2)cc1 | 0.5 | . | 3.7* | 2.0 | 8.4
O=C(c1cscn1)N1CCC(Oc2cccnc2)CC1 | -1.4 | . | -0.1 | 0.4 | -3.9
C#Cc1cccc(NC(=O)c2ccc(Cl)cc2Cl)c1 | -0.1 | 2.2 | 1.7 | 3.5 | 12.3*
CCOC(=O)c1cc2c(=O)n3ccccc3nc2n(C(C)C)c1=NC(=O)c1ccco1 | -0.9 | 1.1 | -0.3 | 0.2 | -0.5
CN1CCN(CC(=O)NN(Cc2ccccc2)c2ccccc2)CC1 | -1.3 | 4.5* | 0.5 | -0.5 | -3.0
Cc1ccccc1NC(=O)Cc1c[nH]c2ccccc12 | 1.0* | 2.2 | 0.4 | 3.6 | 1.1
CC(=O)c1cccc(NC(=O)CNC(=O)Cc2ccccc2)c1 | -0.8 | -0.6 | 0.3 | -1.3 | -1.3
CCN1CCCC1CNC(=O)c1cc2c(-c3ccc(Cl)cc3)nn(C)c2s1 (stereo not drawn) | . | 4.6* | . | . | .
COc1ccc2c(c1)CN1CN(CC(C)C)S(=O)(=O)CC21 (stereo not drawn) | -1.5 | . | -1.0 | 0.2 | 0.0
CCN(CC)S(=O)(=O)c1ccc(N2CCCCC2)c(NC(=O)/C(C#N)=C/c2ccc(OC)cc2)c1 | -0.8 | -1.2 | 0.0 | 6.3* | -0.3
COC(=O)[C@@H](NC(=O)N1CCC(C)CC1)C(C)C | -1.0 | 4.9* | -0.3 | -1.3 | 4.1
COc1ccc(/C(N)=N/OC(=O)c2c(-c3ccccc3Cl)noc2C)cc1OC | -0.7 | -0.4 | -2.6 | -1.2 | 1.3
SMILES | ssDAF12 agonist | DAX1 inh-1 | DAX1 inh-2 | hcDAF12 agonist | hgDAF12 agonist
O=C(NCc1csc(-c2cccs2)n1)C1CCCCC1 | 0.3 | 4.5* | 1.0 | 3.6 | 7.6
COc1ccc(C(=O)NCCSc2ccccn2)cc1 | 0.2 | 0.0 | 3.2 | 6.4* | 11.7*
O=C(Nc1ccc(OC(F)(F)F)cc1)c1ccc(S(=O)(=O)N2CCOCC2)o1 | -1.3 | -0.2 | -1.3 | -2.0 | -1.0
C=CCNC(=O)c1c(Cl)cnn1-c1ccc(C)cc1 | -0.2 | . | 1.2 | 4.2 | 11.9*
Clc1cccc(NCc2ccccc2)n1 | -1.3 | 4.9* | -1.1 | 0.2 | 4.1
CC1=C(C(=O)Nc2ccccn2)C(c2ccc(N(C)C)cc2)n2ncnc2N1 (stereo not drawn) | 0.2 | 0.3 | 1.8 | 4.3 | 11.0*
Clc1ccccc1C1CC(c2ccccc2)=Nc2ccccc2N1 (stereo not drawn) | -0.6 | 4.8* | 1.1 | 1.6 | 7.8
COc1cccc(N2C(C(C)=O)=NN(c3ccccc3)C2c2ccc(N3CCOCC3)cc2)c1 (stereo not drawn) | 0.6 | 1.3 | 1.2 | 1.4 | 10.9*
CCOC(=O)c1[nH]c2c(c1C)C(=O)CC(c1ccc(F)cc1)C2 (stereo not drawn) | 1.2* | -0.9 | -2.7 | -1.9 | 2.9
COCCn1c(N)c(N(Cc2ccccc2)C(=O)Cc2c(Cl)cccc2Cl)c(=O)[nH]c1=O | -1.2 | -0.1 | 0.0 | 0.3 | 0.7
COc1cccc(C2N(c3ccc(Cl)cc3)C(=O)C3CCCN32)c1 (stereo not drawn) | 0.0 | 6.4* | 1.1 | 1.9 | -0.7
COc1ccc(OCCOCCN2CCc3ccccc3C2)cc1 | -0.5 | -0.6 | 0.5 | 0.4 | 0.2
CNC(=O)c1c(Cl)cnn1-c1ccc(C)cc1 | 0.2 | 0.5 | 1.5 | 3.0 | 11.8*
Cc1cc(=O)[nH]c(SCC(=O)Nc2cccc(S(=O)(=O)N3CCOCC3)c2)n1 | -0.9 | 0.7 | 3.7* | -1.8 | 0.2
COC(=O)[C@]12C[C@H](CC(=O)NCCc3ccccc3OC)C(=O)N(Cc3ccco3)C1=C[C@H](C1CCCC1)O[C@@H]2C | -1.3 | . | -0.7 | -2.5 | -4.9
CCCc1nc2c(C)cc(Br)cn2c1Cc1cccc(F)c1 | -0.1 | . | 1.1 | 0.8 | 5.3
Cc1ccc(-c2ccc3nnc(SCC(N)=O)n3n2)cc1 | -1.6 | 7.0* | 0.6 | -0.2 | -3.3
Clc1ccc(-c2nnc(-c3cccc4ccccc34)o2)cc1 | 0.9 | -0.1 | 2.7 | 3.5 | 1.9
C=CCO[C@H]1CN(C(=O)OC)[C@@H](c2ccccc2Br)C[C@H]1OCC=C | -1.2 | . | -0.3 | -0.9 | 0.7
CC(C)(C)C(=O)c1c(N)[nH]c(C(=O)c2ccccc2)c1-c1ccccc1 | -0.9 | . | 0.4 | -1.0 | 0.2
O=S(=O)(O)c1cc2oc(-c3ccccc3)nc2c2ccccc12 | -0.3 | -0.3 | 0.0 | 5.8* | 2.2
COC(=O)CCC1NC(=O)C(Cc2c[nH]c3ccccc23)NC(=O)C2CC(=O)OC(C)C(NC(=O)C(C)NC(=O)C3CCCN3C(=O)C3CCCN3C(=O)C(C)NC(C)=O)C(=O)NC(CC(C)C)C(=O)NC(CCCCNC(=O)CCC(C(=O)NC(Cc3ccc(O)cc3)C(=O)O)NC1=O)C(=O)NC(Cc1c[nH]c3ccccc13)C(=O)N1CCCC1C(=O)NC(CO)C(=O)N2 (stereo not drawn) | -1.6 | . | -4.1 | -2.5 | 1.2
COc1cc(/C=C2/C(=O)N(C)C(=S)N2C)ccc1OCc1cccc(F)c1 | -1.9 | -0.6 | 0.4 | -0.3 | -2.3
CCCCNC(=S)N(CCN(CC)CC)Cc1cc2cc3c(cc2[nH]c1=O)OCCO3 | -0.7 | 4.3* | 0.0 | -0.3 | 1.2
CCOC(=O)N1CCC(NC(=O)CCCN2C(=O)CSc3ncccc32)CC1 | -1.5 | 1.6 | 0.2 | -0.3 | 2.9
c1ccc(-c2nc(-c3ccccn3)no2)cc1 | -0.8 | -3.5 | 3.4 | 6.4* | 3.5
